Measurements reported in PubChem BioAssay (Tox21).
“And” between values parts separate entries of the source, which are not always exact repeats. Equal values may be shown once. Results filed as inconclusive are left out. Entries that show only a call come without a potency. The source holds several records for some structures; these can differ, active in one and inactive in another. The source made the active and inactive calls. Calls come from the whole dose curve; as a rule, active = well fitted cell-killing curve with a large enough effect in the repeat runs; inconclusive = weak or mixed curves, or effect the other way; inactive = no such curve, though single readings can be large or run the other way.

assay: qHTS assay to identify small molecule agonists of the vitamin D receptor (VDR) signaling pathway - cell viability counter screen (AID 743224); conditions: VDR-bla HEK293T viability, CellTiter-Glo luminescence, 16 h; series mostly up to 62.6 µM; activity change, negative = cytotoxicity: at the top concentration; note: nearly all actives have a fitted effect of over 50% in size
Source text: U.S. Tox21 Program National Center for Advancing Translational Sciences [NCATS] NIH Chemical Genomics Center [NCGC] U.S. Environmental Protection Agency [EPA] National Institutes of Environmental Health Sciences [NIEHS] National Toxicology Program [NTP] U.S. Food and Drug Administration [FDA] Tox21 Assay Overview: The vitamin D receptor (VDR), a member of nuclear hormone receptor superfamily, plays a critical role in calcium homeostasis and bone metabolism. It is also involved in cell differentiation and growth, and thrombogenicity. […] The cytotoxicity of the Tox21 compound library against the VDR-bla cell line was tested in parallel by measuring the cell viability using CellTiter-Glo assay (Promega, Madison, WI) in the same wells.
Tox21 Assay Protocol Summary: VDR-bla cells were dispensed at 2,000 cells/6 uL/well into black wall/clear-bottom 1536-well plates using a Multidrop Combi (Thermo Fisher Scientific, Waltham, MA) dispenser. After the assay plates were incubated at a 37C and 5% CO2 for 4 h, 23 nL of compounds dissolved in DMSO, positive controls or DMSO only was transferred to the assay plate by a Pintool station (Kalypsys, San Diego, CA). The plates were incubated at 37C and 5% CO2 for 16 h. After 1 uL of LiveBLAzerTM B/G FRET substrate was added using a Bioraptr Flying Reagent Dispenser (FRD) workstation (Beckman Coulter, Indianapolis, IN, USA), the plates were incubated at room temperature for 2 h, and fluorescence intensity was measured by an Envision plate reader (PerkinElmer, Shelton, CT). For cell viability readout that measures cytotoxicity, 3 ul/well of CellTiter-Glo reagent was added into the assay plates using a FRD. After 30 min incubation at room temperature, the luminescence intensity in the plates was measured using a ViewLux (PerkinElmer) plate reader.
Potency is the fitted concentration of half-maximal effect.

| SMILES | Potency | activity change, negative = cytotoxicity |
| --- | --- | --- |
| O=S(=O)(O)O | inactive |  |
| CCCCn1cc[n+](C)c1 | inactive |  |
| CCCCn1cc[n+](C)c1C | inactive |  |
| COP(=O)(OC)C(O)C(Cl)(Cl)Cl (stereo not given) | inactive |  |
| Cc1cc(-c2ccc(N)c(C)c2)ccc1N | inactive |  |
| CCCC[n+]1ccccc1C | inactive |  |
| CCCC[N+]1(C)CCCCC1 | inactive |  |
| O=C(O)c1nc(Cl)ccc1Cl | inactive |  |
| O=C(O)C(Cl)Cl | inactive |  |
| CC(Cl)(Cl)C(=O)O | inactive |  |
| CC[N+](CC)(CC)CC | inactive |  |
| CCCC[n+]1ccc(C)cc1 | inactive and 43.4 µM (active) |  |
| CCOP(=S)(OCC)Oc1ccc2c(C)c(Cl)c(=O)oc2c1 | inactive |  |
| O=C(O)CC(O)(CC(=O)O)C(=O)O | inactive |  |
| CCCC[n+]1ccccc1 | inactive |  |
| O=C(O)c1ccccc1O | inactive |  |
| COP(=O)(OC)OC=C(Cl)Cl | inactive |  |
| CC(=O)O | inactive |  |
| CNC | inactive |  |
| CCCCCCCCCCCCCC[P+](CCCCCC)(CCCCCC)CCCCCC | 9.82 µM (active) and 5.54 µM (active) |  |

| SMILES | Potency | activity change, negative = cytotoxicity |
| --- | --- | --- |
| O=C(O)CCl | inactive |  |
| O=C(O)COc1ccc(Cl)cc1Cl | inactive |  |
| CC(=O)[O][Hg][c]1ccccc1 | 686 nM (active) and 871 nM (active) and 422 nM (active) |  |
| C1CCC(NC2CCCCC2)CC1 | inactive |  |
| C[C@]12CCC(=O)C=C1CC[C@@H]1[C@@H]2CC[C@]2(C)C(=O)CC[C@@H]12 | inactive |  |
| OCCOc1ccccc1 | inactive |  |
| CC[n+]1ccccc1 | inactive |  |
| CC[N+]1(C)CCCC1 | inactive |  |
| O=C(O)C(Cl)(Cl)Cl | inactive |  |
| O=c1[nH]c(=O)n(Cl)c(=O)n1Cl | inactive |  |
| CCC[N+]1(C)CCCC1 | inactive |  |
| O=[N+]([O-])c1ccccc1O | inactive |  |
| O=P1(N(CCCl)CCCl)NCCCO1 (stereo not given) | inactive |  |
| CCC[N+]1(C)CCCCC1 | inactive |  |
| Cc1cc(Cl)ccc1OCC(=O)O | inactive |  |
| Oc1ccccc1-c1ccccc1 | inactive |  |
| CCCCCC[n+]1ccccc1 | 39.3 µM (active) and 49.3 µM (active) and inactive |  |
| COc1ccc(N)cc1 |  | -0.92% (inactive) |
| Nc1ccc(-c2ccc(N)c(Cl)c2)cc1Cl | inactive |  |
| Cc1cc(Cl)ccc1N | inactive |  |
